# Data published in publication PMC7862700, “An all-to-all approach to the identification of sequence-specific readers for epigenetic DNA modifications on cytosine”.
# Key:
# Assay in all cases: DAPPL (digital affinity profiling via proximity ligation, sequencing); 10 mM Tris-HCl pH 7.5, 50 mM NaCl, 1 mM DTT, 4% glycerol, room temperature, 30 min; GST-TFs on glutathione beads, 16-mer random dsDNA library, 0.1% formaldehyde crosslink after washing; high values mean tight binding
# Settings in all cases: protein: recombinant; tags: N-terminal GST; dsDNA, one strand shown
# FLI1 = target: T1, FLI1 (Homo sapiens, UniProt Q01543 1-452)
# T1 sequence: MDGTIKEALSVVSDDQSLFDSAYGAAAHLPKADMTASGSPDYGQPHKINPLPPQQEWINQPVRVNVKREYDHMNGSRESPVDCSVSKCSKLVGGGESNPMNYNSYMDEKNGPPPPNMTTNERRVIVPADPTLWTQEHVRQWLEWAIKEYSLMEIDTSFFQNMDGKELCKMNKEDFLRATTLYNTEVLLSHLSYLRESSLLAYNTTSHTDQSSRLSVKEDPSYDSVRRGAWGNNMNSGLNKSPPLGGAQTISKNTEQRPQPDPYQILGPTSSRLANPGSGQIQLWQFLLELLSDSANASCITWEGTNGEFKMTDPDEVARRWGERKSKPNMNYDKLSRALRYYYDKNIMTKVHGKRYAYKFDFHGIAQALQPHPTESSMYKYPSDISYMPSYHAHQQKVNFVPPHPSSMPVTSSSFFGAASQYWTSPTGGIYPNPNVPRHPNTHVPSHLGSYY
# How it was run: (§1)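 Binding signal is defined as a hexamer's read frequency for one factor over its frequency for the tag-only sample. To obtain reads, GST-fused human transcription factors were expressed in yeast, captured on glutathione beads, barcoded with DNA and pooled with that sample. Pools met 200 nmole of a 16-mer random double-stranded DNA library in Tris/NaCl/DTT/glycerol buffer for 30 min at room temperature before washing, 0.1% formaldehyde crosslinking, proximity ligation (BsaI/T4 ligase, 1 h, 37 °C), PCR and Illumina NextSeq500 sequencing.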
# ELK1 = target: T2, ELK1 (Homo sapiens, UniProt P19419 1-428)
# T2 sequence: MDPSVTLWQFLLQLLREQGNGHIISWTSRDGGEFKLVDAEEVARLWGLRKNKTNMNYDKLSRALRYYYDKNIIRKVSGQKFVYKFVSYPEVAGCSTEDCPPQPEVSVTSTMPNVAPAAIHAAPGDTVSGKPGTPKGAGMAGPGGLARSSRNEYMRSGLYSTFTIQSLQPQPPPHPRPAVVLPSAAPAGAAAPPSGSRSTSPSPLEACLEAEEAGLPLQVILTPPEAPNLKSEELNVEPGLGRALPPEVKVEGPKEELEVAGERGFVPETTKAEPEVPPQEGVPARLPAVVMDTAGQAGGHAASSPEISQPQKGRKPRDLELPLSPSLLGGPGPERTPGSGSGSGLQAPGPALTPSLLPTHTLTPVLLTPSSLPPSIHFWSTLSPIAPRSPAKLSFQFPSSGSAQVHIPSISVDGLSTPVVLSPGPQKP
# How it was run: as §1
# GABPA = target: T3, GABPA (Homo sapiens, UniProt Q06546 1-454)
# T3 sequence: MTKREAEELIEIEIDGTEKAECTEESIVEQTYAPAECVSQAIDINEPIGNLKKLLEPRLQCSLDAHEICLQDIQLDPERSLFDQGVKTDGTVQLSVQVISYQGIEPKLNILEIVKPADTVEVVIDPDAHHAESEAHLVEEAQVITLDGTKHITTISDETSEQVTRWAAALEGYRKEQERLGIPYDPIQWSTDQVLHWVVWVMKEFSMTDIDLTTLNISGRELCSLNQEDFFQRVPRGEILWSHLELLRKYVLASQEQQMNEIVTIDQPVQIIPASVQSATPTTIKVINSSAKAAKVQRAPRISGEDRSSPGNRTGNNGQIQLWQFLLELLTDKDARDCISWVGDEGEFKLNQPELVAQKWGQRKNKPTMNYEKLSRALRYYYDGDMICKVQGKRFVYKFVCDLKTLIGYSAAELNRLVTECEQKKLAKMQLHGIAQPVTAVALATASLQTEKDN
# How it was run: as §1
# ERG = target: T4, ERG (Homo sapiens, UniProt P11308 1-479)
# T4 sequence: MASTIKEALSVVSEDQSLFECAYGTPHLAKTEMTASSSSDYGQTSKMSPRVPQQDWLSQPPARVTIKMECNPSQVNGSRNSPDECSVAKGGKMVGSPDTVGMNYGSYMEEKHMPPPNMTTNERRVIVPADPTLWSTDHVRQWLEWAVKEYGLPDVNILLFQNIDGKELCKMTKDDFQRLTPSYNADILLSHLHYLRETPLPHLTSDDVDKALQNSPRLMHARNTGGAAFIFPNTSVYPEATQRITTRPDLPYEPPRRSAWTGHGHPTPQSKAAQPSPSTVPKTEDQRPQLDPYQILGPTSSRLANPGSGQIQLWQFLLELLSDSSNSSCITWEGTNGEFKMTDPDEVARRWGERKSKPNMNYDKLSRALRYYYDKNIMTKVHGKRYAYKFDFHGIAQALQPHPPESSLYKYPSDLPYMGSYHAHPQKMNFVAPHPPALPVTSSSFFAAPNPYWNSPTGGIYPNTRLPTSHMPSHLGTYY
# How it was run: as §1
# ELF1 = ELF1 (Homo sapiens, UniProt P32519 1-619)
# How it was run: as §1
# EHF = target: T5, EHF (Homo sapiens, UniProt Q9NZC4 1-300)
# T5 sequence: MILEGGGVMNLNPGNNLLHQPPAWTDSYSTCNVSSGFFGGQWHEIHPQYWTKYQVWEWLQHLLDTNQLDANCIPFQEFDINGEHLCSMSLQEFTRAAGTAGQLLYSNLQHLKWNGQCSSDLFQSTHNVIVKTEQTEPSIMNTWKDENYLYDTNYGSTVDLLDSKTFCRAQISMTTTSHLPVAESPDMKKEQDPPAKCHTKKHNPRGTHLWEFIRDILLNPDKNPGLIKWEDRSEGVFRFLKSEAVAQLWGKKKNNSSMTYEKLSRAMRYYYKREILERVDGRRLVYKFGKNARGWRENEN
# How it was run: as §1
# SPI1 = SPI1 (Homo sapiens, UniProt P17947 1-270)
# How it was run: as §1
# SPIB = SPIB (Homo sapiens, UniProt Q01892 1-262)
# How it was run: as §1
# ELK3 = target: T6, ELK3 (Homo sapiens, UniProt P41970 1-407)
# T6 sequence: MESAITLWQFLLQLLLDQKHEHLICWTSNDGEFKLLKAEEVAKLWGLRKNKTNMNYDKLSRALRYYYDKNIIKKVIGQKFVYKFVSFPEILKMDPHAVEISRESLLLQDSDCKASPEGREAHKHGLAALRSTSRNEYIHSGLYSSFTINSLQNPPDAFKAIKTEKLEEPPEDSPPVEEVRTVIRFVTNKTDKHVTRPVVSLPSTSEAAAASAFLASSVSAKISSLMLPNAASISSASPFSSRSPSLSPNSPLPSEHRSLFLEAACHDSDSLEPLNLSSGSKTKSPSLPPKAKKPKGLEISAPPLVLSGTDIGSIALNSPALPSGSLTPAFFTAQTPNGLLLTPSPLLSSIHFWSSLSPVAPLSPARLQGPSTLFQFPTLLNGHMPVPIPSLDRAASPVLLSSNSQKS
# How it was run: as §1
# SPIB, sequence (Q01892 whole entry): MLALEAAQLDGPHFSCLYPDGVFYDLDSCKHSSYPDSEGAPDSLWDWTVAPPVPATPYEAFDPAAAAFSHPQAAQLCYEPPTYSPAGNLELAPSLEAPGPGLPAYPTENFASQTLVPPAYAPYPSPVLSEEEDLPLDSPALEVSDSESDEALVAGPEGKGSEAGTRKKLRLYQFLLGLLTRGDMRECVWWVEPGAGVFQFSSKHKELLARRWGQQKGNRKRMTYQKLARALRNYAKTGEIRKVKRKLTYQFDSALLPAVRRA
# ELF1, sequence (P32519 whole entry): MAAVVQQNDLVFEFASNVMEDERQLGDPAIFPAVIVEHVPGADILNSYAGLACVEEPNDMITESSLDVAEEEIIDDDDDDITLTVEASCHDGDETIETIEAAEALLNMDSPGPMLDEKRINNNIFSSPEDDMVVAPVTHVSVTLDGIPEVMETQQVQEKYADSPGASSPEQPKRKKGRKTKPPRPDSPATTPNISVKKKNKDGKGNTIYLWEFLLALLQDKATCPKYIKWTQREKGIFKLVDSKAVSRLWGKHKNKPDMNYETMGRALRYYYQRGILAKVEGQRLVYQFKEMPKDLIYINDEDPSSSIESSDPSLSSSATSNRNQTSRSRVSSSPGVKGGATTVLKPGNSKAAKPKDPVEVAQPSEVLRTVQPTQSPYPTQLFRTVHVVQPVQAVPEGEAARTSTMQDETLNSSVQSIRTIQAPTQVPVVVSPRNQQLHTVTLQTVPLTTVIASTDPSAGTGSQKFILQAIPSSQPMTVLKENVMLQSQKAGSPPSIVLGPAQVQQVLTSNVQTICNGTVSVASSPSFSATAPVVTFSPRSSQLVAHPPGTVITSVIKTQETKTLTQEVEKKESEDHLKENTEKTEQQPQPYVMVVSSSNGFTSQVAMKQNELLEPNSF
Sequence,binding signal (FLI1),binding signal (ELK1),binding signal (GABPA),binding signal (ERG),binding signal (ELF1),binding signal (EHF),binding signal (SPI1),binding signal (SPIB),binding signal (ELK3)
CCCCTT,"1.48 fold enrichment (6-mer frequency, TF over GST control)","1.55 fold enrichment (6-mer frequency, TF over GST control)","1.44 fold enrichment (6-mer frequency, TF over GST control)","1.54 fold enrichment (6-mer frequency, TF over GST control)","1.53 fold enrichment (6-mer frequency, TF over GST control)","1.62 fold enrichment (6-mer frequency, TF over GST control)","2.01 fold enrichment (6-mer frequency, TF over GST control)","1.53 fold enrichment (6-mer frequency, TF over GST control)","1.51 fold enrichment (6-mer frequency, TF over GST control)"
TGCAAC,"1.27 fold enrichment (6-mer frequency, TF over GST control)","1.32 fold enrichment (6-mer frequency, TF over GST control)","1.4 fold enrichment (6-mer frequency, TF over GST control)","1.41 fold enrichment (6-mer frequency, TF over GST control)","1.35 fold enrichment (6-mer frequency, TF over GST control)","1.36 fold enrichment (6-mer frequency, TF over GST control)","1.28 fold enrichment (6-mer frequency, TF over GST control)","1.34 fold enrichment (6-mer frequency, TF over GST control)","1.43 fold enrichment (6-mer frequency, TF over GST control)"
TGCGCG,"1.02 fold enrichment (6-mer frequency, TF over GST control)","1.05 fold enrichment (6-mer frequency, TF over GST control)","1.02 fold enrichment (6-mer frequency, TF over GST control)","1.04 fold enrichment (6-mer frequency, TF over GST control)","1.02 fold enrichment (6-mer frequency, TF over GST control)","1.16 fold enrichment (6-mer frequency, TF over GST control)","1.16 fold enrichment (6-mer frequency, TF over GST control)","1.06 fold enrichment (6-mer frequency, TF over GST control)","1.11 fold enrichment (6-mer frequency, TF over GST control)"
CGTCCG,"1.31 fold enrichment (6-mer frequency, TF over GST control)","1.27 fold enrichment (6-mer frequency, TF over GST control)","1.24 fold enrichment (6-mer frequency, TF over GST control)","1.27 fold enrichment (6-mer frequency, TF over GST control)","1.28 fold enrichment (6-mer frequency, TF over GST control)","1.36 fold enrichment (6-mer frequency, TF over GST control)","1.08 fold enrichment (6-mer frequency, TF over GST control)","1.41 fold enrichment (6-mer frequency, TF over GST control)","1.36 fold enrichment (6-mer frequency, TF over GST control)"
GATACT,"1.14 fold enrichment (6-mer frequency, TF over GST control)","1.01 fold enrichment (6-mer frequency, TF over GST control)","1.2 fold enrichment (6-mer frequency, TF over GST control)","1.21 fold enrichment (6-mer frequency, TF over GST control)","1.1 fold enrichment (6-mer frequency, TF over GST control)","1.21 fold enrichment (6-mer frequency, TF over GST control)","1.12 fold enrichment (6-mer frequency, TF over GST control)","1.16 fold enrichment (6-mer frequency, TF over GST control)","1.09 fold enrichment (6-mer frequency, TF over GST control)"
CACCAT,"1.2 fold enrichment (6-mer frequency, TF over GST control)","1.16 fold enrichment (6-mer frequency, TF over GST control)","1.06 fold enrichment (6-mer frequency, TF over GST control)","1.08 fold enrichment (6-mer frequency, TF over GST control)","1.14 fold enrichment (6-mer frequency, TF over GST control)","1.12 fold enrichment (6-mer frequency, TF over GST control)","1.03 fold enrichment (6-mer frequency, TF over GST control)","1 fold enrichment (6-mer frequency, TF over GST control)","1.22 fold enrichment (6-mer frequency, TF over GST control)"
GTACAC,"1.18 fold enrichment (6-mer frequency, TF over GST control)","1.31 fold enrichment (6-mer frequency, TF over GST control)","1.18 fold enrichment (6-mer frequency, TF over GST control)","1.29 fold enrichment (6-mer frequency, TF over GST control)","1.17 fold enrichment (6-mer frequency, TF over GST control)","1.14 fold enrichment (6-mer frequency, TF over GST control)","1.18 fold enrichment (6-mer frequency, TF over GST control)","1.18 fold enrichment (6-mer frequency, TF over GST control)","1.23 fold enrichment (6-mer frequency, TF over GST control)"
TTGCTC,"1.35 fold enrichment (6-mer frequency, TF over GST control)","1.4 fold enrichment (6-mer frequency, TF over GST control)","1.37 fold enrichment (6-mer frequency, TF over GST control)","1.26 fold enrichment (6-mer frequency, TF over GST control)","1.28 fold enrichment (6-mer frequency, TF over GST control)","1.3 fold enrichment (6-mer frequency, TF over GST control)","1.3 fold enrichment (6-mer frequency, TF over GST control)","1.25 fold enrichment (6-mer frequency, TF over GST control)","1.01 fold enrichment (6-mer frequency, TF over GST control)"
